Source: PubChem (National Center for Advancing Translational Sciences (NCATS))
Sampled rows, rich in hits. Any-hit rate of the full collection: about 12%.
SARS PLpro yeast: SARS-CoV PLP inhibition in yeast; S. cerevisiae expressing SARS-CoV PLpro, growth rescue; Potency, µM (doses to about 32.9 µM), inactives show top-dose activity, positive = growth rescue, hits mostly activators; 330,000 tested, 0.19% active; AID 485353; calls by dose curve; note: 0% is about no effect; nearly all actives have a fitted effect of over 55% in size
AmpC inh no detg: inhibitors of E. coli AmpC beta-lactamase without detergent | AmpC nitrocefin hydrolysis, absorbance 480 nm, 0.0001% Triton | P00811 | Potency, µM (series often up to 57.1 µM), for inactives: top-dose activity change, negative = inhibition, usual class: inhibitors | 330,000 tested, 0.52% active;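 note: plate controls were no compound for no effect and no enzyme for full effect; nearly all actives have a fitted effect of over 20% in size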
Target sequence (P00811 whole entry, looked up): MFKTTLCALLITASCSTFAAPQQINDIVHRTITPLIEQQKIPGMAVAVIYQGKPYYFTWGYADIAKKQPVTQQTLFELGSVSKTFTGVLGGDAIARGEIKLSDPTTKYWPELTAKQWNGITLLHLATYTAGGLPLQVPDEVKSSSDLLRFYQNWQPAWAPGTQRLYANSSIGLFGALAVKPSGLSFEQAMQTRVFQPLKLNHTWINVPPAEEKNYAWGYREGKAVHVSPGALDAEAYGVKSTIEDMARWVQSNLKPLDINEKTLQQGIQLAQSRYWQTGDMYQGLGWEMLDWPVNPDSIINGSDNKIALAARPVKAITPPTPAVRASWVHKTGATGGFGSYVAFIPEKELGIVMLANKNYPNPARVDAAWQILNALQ
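20 mM phosphate pH 7.0 + 0.01% (detergent screen) or 0.0001% Triton X-100; 5.3 nM AmpC reagent; cpd preinc 15 min RT; nitrocefin (800 uM stock) to start; A480 q20 s × 4 min; Activity was normalised to no-enzyme and no-compound control wells.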
Pf growth 96h: P. falciparum growth inhibition at 96 hours. 320,000 tested, 6.9% active. AID 504834. P. falciparum luciferase reporter growth, 96 h. Potency, µM (series often up to 28.7 µM), inactives show at the top dose activity change, negative = inhibition, usual class: inhibitors; note: % is set by controls: 0 for no effect and ±100 for the full control effect
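Compounds incubated with erythrocytes infected by luciferase-expressing P. falciparum (2% hematocrit, 0.05% parasitemia final) for 96 hours, 37 C in 5% CO2. Growth inhibition scored as decreased luciferase luminescence.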
Pf growth 48h: inhibits P. falciparum growth in the first generation, 48 h | P. falciparum luciferase growth in erythrocytes, 48 h | Potency, µM (series often up to 28.7 µM), for inactives: at the highest dose activity change, negative = inhibition, hits mostly inhibitors | 310,000 tested, 5.9% active | AID 504832; note: % is set by controls: 0 for no effect and ±100 for the full control effect
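Luminescence readout; reporter = integrated firefly luciferase in P. falciparum. RBC culture at 2% hematocrit, 0.1% parasitemia final, 37 C/5% CO2; decreased signal taken as growth inhibition.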
AmpC inh detg: blocks E. coli AmpC beta-lactamase in detergent assay | P00811 | AmpC hydrolysis of nitrocefin, absorbance 480 nm, 0.01% Triton | 370,000 tested, 0.041% active | Potency, µM (titrated, usually from 114 µM), without a hit: at the highest dose activity change, negative = inhibition, hits mostly inhibitors | AID 485294;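 note: 0% = no-compound wells and -100% = no-enzyme wells; nearly all actives have a fitted effect of over 25% in size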
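20 mM phosphate pH 7.0 + 0.01% (detergent screen) or 0.0001% Triton X-100; 5.3 nM AmpC reagent; cpd preinc 15 min RT; nitrocefin (800 uM stock) to start; A480 q20 s × 4 min; Activity was normalised to no-enzyme and no-compound control wells.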
Sm TGR inh: inhibitors of Schistosoma mansoni thioredoxin glutathione reductase; Q962Y6; purified TGR, DTNB reduction, TNB absorbance 405 nm; Potency, µM (series often up to 114 µM), for inactives: at the top dose activity change, negative = inhibition, hits mostly inhibitors; 360,000 tested, 3% active; note: % is set by controls: 0 for no effect and ±100 for the full control effect; nearly all actives have a fitted effect of over 60% in size
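First, TGR (20 nM dispensed) and NADPH were mixed with compound. Second, a 15 min room-temperature incubation followed. Third, further NADPH and then DTNB were added to start the reaction. Finally, TNB absorbance was monitored kinetically.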
* = called active by the depositor; ? = inconclusive; / = no result given; [ ] = another dose, or the depositor's remark. Unless noted, calls come from the whole dose curve; as a rule, active = well fitted curve in the direction sought with a large enough effect; inconclusive = small, poorly fitted or top-dose-only effect, or another doubt; inactive = no such curve, though single readings can be large; an effect the other way counts as inactive or inconclusive. Potency is the fitted concentration of half-maximal effect.

SMILES	SARS PLpro yeast	AmpC inh no detg	Pf growth 96h	Pf growth 48h	AmpC inh detg	Sm TGR inh
Cc1cc(NC(=O)c2cc(-c3ccc(Br)cc3)on2)nn1Cc1ccc(Cl)cc1	/	/	/	/	-2%	0%
C=CCn1c(O)c(C(C)=Nc2ccc(N(C)C)cc2)c(=O)[nH]c1=O	1%	-19%	/	12µM*	?	8%
CN(C)c1ccc(CC2C(=O)Nc3ccccc32)cc1 (stereo not given)	1%	-16%	?	?	0%	14µM*
COc1cccc(NC(=O)CN(C)CC(=O)NCc2ccc(F)cc2)c1	-3%	-12%	/	/	/	/
O=C(CSc1n[nH]c(-c2cccnc2)n1)Nc1ccccc1	26%	-11%	?	-21%	?	9%
O=C(C[n+]1ccccc1)N/N=C/c1cc(Br)ccc1O	-2%	-6%	4.1µM*	/	-1%	28%
Cc1onc(-c2ccccc2)c1C(=O)N1CC(C)OC(C)C1 (stereo not given)	11%	0%	177%	-4%	-7%	-24%
COC(=O)c1ccc(NC(=O)CCN2CCCCC2)cc1	11%	-12%	1.5µM*	-10%	8%	7%
CCCCOC(=O)c1ccc(NC(=O)c2c(OC)cccc2OC)cc1	-12%	20%	10%	-12%	-7%	14%
CN1CCN(CCCNC(=O)c2ccc3c(c2)N(Cc2ccc(F)cc2)CCS3)CC1	8%	191%	10µM*	?	-17%	-15%
COc1cc(OC)cc(-c2nnc(NC(=O)CCS(=O)(=O)c3ccccc3)o2)c1	0%	-34%	5%	-3%	-12%	32µM*
Cc1ccc(NC(=O)C2CC(=O)N(c3ccc(OC(C)C)cc3)C2)cc1 (stereo not given)	/	/	/	/	-1%	-1%
CCOC(=O)C1=C(C)NC(=O)NC1c1ccc(-c2ccc(F)cc2)o1 (stereo not given)	2%	-20%	-10%	-42%	?	25µM*
NC(=O)C(=O)NN=C1C2CC3CC(C2)CC1C3	-6%	-17%	5%	0%	1%	12%
COc1ccc(NC(=O)c2cc(-c3cc(C)cc(C)c3O)n[nH]2)cc1Cl	-12%	11µM*	?	9.3µM*	-1%	-3%
CC(Oc1ccccc1)C(=O)NC1=NCCS1 (stereo not given)	-1%	-4%[2.29 µM]	?	304%	-1%	-3%
COCCNC(=O)C(c1ccco1)N(C(=O)Cn1nnc2ccccc21)c1cccc(C)c1C (stereo not given)	19%	21%	45%	-15%	-9%	-2%
Cc1ccc(C2=N/C(=C/c3cccs3)C(=O)N2Nc2ccccc2)cc1	-14%	-8%	/	?	1%	-1%
C/C(=N\NC(=O)c1c[nH]c2ccccc12)c1ccc(C)o1	-11%	-34%	0.93µM*	/	4%	-11%
O=C(c1ccco1)n1nc(-c2ccccc2)nc1NCc1ccc(F)cc1	/	/	/	/	-2%	-4%
CCC1=Nc2cc(C(=O)NCc3ccco3)ccc2Sc2ccccc21	-32%	-8%	11%	7.4µM*	-3%	?
COCCn1c(C)cc(O)c(C(c2ccc(Cl)cc2)N2CCCCC2)c1=O (stereo not given)	/	/	/	/	3%	10µM*
CC1CCN(c2nn3c(=O)c(C(=O)NCc4ccc(Cl)cc4)cnc3s2)CC1	/	/	/	/	1%	0%
Cc1ccc(-c2[nH]c3ccccc3c2C(C[N+](=O)[O-])c2ccco2)cc1 (stereo not given)	-22%	-26%	/	9.3µM*	2%	79µM*
CC1CCCCC1NC(=O)COC(=O)/C=C/c1ccco1 (stereo not given)	-2%	-23%	22%	19%	-4%	40µM*
SMILES	SARS PLpro yeast	AmpC inh no detg	Pf growth 96h	Pf growth 48h	AmpC inh detg	Sm TGR inh
CCCC(=O)Nc1ccccc1NC(=O)c1ccc(OC(C)=O)cc1	2%	-13%	33%	7%	0%	/
Cc1cccc(N(CC(=O)N2CCc3ccccc3C2)S(C)(=O)=O)c1C	6%	31%	59%	-9%	-14%	-21%
CCCCNC(=O)CSc1nc2n[nH]c(C)c2c(=N)n1-c1cccc(C)c1	/	/	/	/	3%	1%
COc1cccc(NC(=O)CSc2nc3n[nH]c(C)c3c(=N)n2-c2cccc(OC)c2)c1	0%	62%	172%	10µM*	1%	11%
CCN(c1ccccc1)S(=O)(=O)c1ccc(C(=O)N(CCCN(C)C)c2nc3c(C)cccc3s2)cc1	-1%	172%	9.3µM*	15µM*	-7%	-20%
Cn1cnc2c(=O)oc3ccc(S(=O)(=O)N4CCN(c5ccccc5F)CC4)cc3c21	/	/	/	/	18%	2%
Cc1ccc(C(=O)NNC(=O)c2ccoc2C)s1	1%	-16%	12%	42%	2%	68%
CCn1nc(C)c(Br)c1C(=O)Sc1ccccc1Cl	0%	-22%	18%	17%	0%	8.9µM*
Fc1ccc(C2=CC(c3ccco3)n3ncnc3N2)cc1 (stereo not given)	12%	-24%	358%	15%	-14%	?
O=C(CSc1n[nH]c(-c2ccncc2)n1)c1ccccc1	-2%	0.4µM*	-24%	-24%	3%	4%
Cc1ccc(NC(=O)CCN2C(=O)c3ccccc3C2=O)cc1	-1%	-18%	12µM*	3%	-4%	0%
Cc1cc(NC(=O)c2cc(-c3ccc(Cl)cc3)on2)nn1Cc1ccc(Cl)cc1	/	/	/	/	0%	-5%
COc1cccc(C2CC(c3c(-c4ccccc4)c4cc(Cl)ccc4[nH]c3=O)=NN2S(C)(=O)=O)c1OC (stereo not given)	-6%	134%	/	7.4µM*	4%	?
COc1ccc(NC(=O)CC2C(=O)N(c3cccc(C)c3)C(=O)N2Cc2cccnc2)cc1 (stereo not given)	/	/	/	/	14%	-3%
O=C(O)c1ccc(/C=N/NC(=O)c2cc(-c3ccc4c5c(cccc35)CC4)n[nH]2)cc1	0%	-36%	?	0%	2%	3%
COc1ccc(Br)cc1C(=O)NC(=S)Nc1ccc(CN2CCOCC2)cc1	-6%	143%	4.7µM*	?	2%	-23%
COC(=O)c1cccc(Cn2c(Cl)c(/C=N/NC(=O)c3ccccc3Cl)sc2=O)c1	-3%	-42%	4.7µM*	?	-12%	?
COc1ccc(-n2c(Cc3cccn3C)nnc2SCC(=O)N2CCC(C)CC2)cc1	6%	168%	0.37µM*	?	-1%	-18%
Cc1cccc(N2CCN(C(=O)c3cnn(-c4ccc(F)cc4F)c3C3CCN(C(=O)OC(C)(C)C)CC3)CC2)c1C	/	/	/	/	13%	30%
